40 molecules from PubChem BioAssay (EPA / NIEHS) can be followed below.

The structures appear in SMILES notation. Values joined by “and” are separate entries in the source; they are usually repeats but may differ in a detail not shown here. Identical values can stand only once. Active and inactive are the calls of the source. How the source made its calls: active means hit-call score of the fitted dose curve at least 0.9, where 1 is the maximum; inactive means score below 0.9.

Read-out in the assay: catalase (CAT), CAT (gene 847)
As to the kind of experiment: LTEA_HepaRG_CAT: Life Technologies and Expression Analysis (LTEA) Assay for catalase (CAT) using HepaRG (AID 2283452).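 On AC50: TaqMan qRT-PCR signal normalized to ACTB GAPDH and POLR2A housekeeping genes.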 As to conditions: mRNA level, 48 h; actives raise or lower the signal. The protocol:
LTEA_HepaRG is a cell based, multiplexed-readout assay that uses HepaRG, a human liver cell line, with measurements taken at 48 hours after chemical dosing on a 96-well plate.LTEA_HepaRG_CAT is one of 102 assay component(s) measured in the LTEA HepaRG cell culture assay. It is a marker of Oxidative Stress.Data from the assay component LTEA_HepaRG_CAT was analyzed into 1 endpoint. This assay endpoint, LTEA_HepaRG_CAT, was analyzed with bidirectional fitting relative to DMSO as the negative control and baseline of activity. Using a type of inducible reporter, measures of mRNA induction for gain or loss-of-signal activity can be used to understand regulation of transcription factor activity. To generalize the intended target to other relatable targets, this assay endpoint is annotated to the catalase intended target family, where the subfamily is oxidative stress.
A total of 1060 chemcials from the ToxCast library were tested in eight-point concentration-response experiments. Cell culture and cytotoxicity assays were conducted at Thermo Fisher Scientific's Custom Services facility (Madison, WI). A single lot of human HepaRG cells (Thermo Fisher Scientific, Frederick, MD) was used for the cell culture experiments. 96-well format collagen type I coated plates of human HepaRG cells were prepared using established methods. Briefly, cryopreserved HepaRG cells were thawed, plated at a density of approximately 100,000 cells/well in HepaRG Thaw, Plate, and General Purpose media (HPRG770, Thermo Fisher Scientific), and incubated for 48 hours. 0.5% DMSO was selected as vehicle control to balance the requisite need of DMSO in HepaRG cultures to maintain differentiation (for example, baseline metabolism, proportions of hepatocytes vs. cholangiocytes), while enabling further hepatic receptor pathway activation (for example, PXR and CAR) in response to chemical exposure. 48 hours after plating, the culture medium was replaced with HepaRG Serum-Free Incudtion Media. Cells were exposed to each test chemical in duplicate and maintained in CO2 incubators for another 48 hours. Chemical plates were thawed to room temperature and 200x concentrations of treatment groups were prepared. 8-point conentration-reponse curves were made with the highest exposure at 100 uM, followed by half-log dilutions, all in 0.5% DMSO. Each test plate contained variouse controls, induction positive controls (1mM phenobarbital), cytotoxicity positive controls ([…] aflatoxin B1), vehicle controls (0.5% DMSO), and total lysis controls (0.5% DMSO). Cell morphology images were taken using an Essen IncuCyte FLR automated microscope, with six 96-well plates imaged in about 24 minutes. Images were captured and exported and JPEG files. Spent culture media was transfered to black-well plates for the LDH assay, and remaining media was sorted at -80 C for later use. Cells were treated with RLT buffer and frozen until shipped for gene expression analysis. Total RNA was isolated from the cell suspension in 75 uL of Buffer RLT (Qiagen, Germantown, MD 20874) by Quintiles/Expression Analysis (Durham, NC) using a custom isolation procedure. Total RNA from each plate well was transferred to a preamplification plate. Fluidigm's 96.96 Dynamic ArrayTM (Fluidigm, Amsterdam, the Netherlands) technology was used for gene expression analyses by quantitative reverse transcription polymerase chain reaction (qRT-PCR, performed by Quintiles/Expression Analysis, Durham, NC)89. Standard TaqManTM Assays (Applied Biosystems/ThermoFisher Scientific, Foster City, CA) were used to assess the expression of 93 genes selected based on their selectivity and sensitivity to important hepatic receptors known to be modulated by environmental chemicals; importance in human hepatocyte functionality; and hepatotoxicity. […]
`CC(=O)S[C@@H]1CC2=CC(=O)CC[C@]2(C)[C@H]2CC[C@@]3(C)[C@@H](CC[C@@]34CCC(=O)O4)[C@H]12`: the AC50 (commonly the midpoint of the concentration-response curve, whichever way the signal moves) is 60.7 µM (active). Same read-out and setting: next, `S=C(S)NCCNC(=S)S.[Mn+2].[S-]C([S-])=NCCN=C([S-])[S-].[Zn+2]`: 881 nM (active) and 1.09 µM (active) and 1.05 µM (active). Consider `C[C@]12C[C@H](O)[C@H]3[C@@H](CCC4=CC(=O)CC[C@@]43C)[C@@H]1CC[C@@H]2C(=O)CO`, for which the molecule was classed as inactive. Same read-out and setting: next, `COC(=O)c1ccccc1C(=O)O`: “inactive”; `CCCCCOC(=O)COc1cc(N2C(=O)C3=C(CCCC3)C2=O)c(F)cc1Cl`: “inactive”. On the same count and under the same terms, next, `CCCCOCCOCCOCc1cc2c(cc1CCC)OCO2`: “inactive”. Take `CCCCC(CC)CN1C(=O)C2C3C=CC(C3)C2C1=O` (stereo not given): the AC50 is 77.2 µM (active). Regarding `c1ccc2[nH]c(-c3cscn3)nc2c1`, the call was inactive.

Turning to `C[C@]12CC[C@@H]3c4ccc(O)cc4C[C@@H](CCCCCCCCCS(=O)CCCC(F)(F)C(F)(F)F)[C@H]3[C@@H]1CC[C@@H]2O` (stereo not given in full), the AC50 was 15.6 µM (active).

`C#CCOC(=O)[C@@H](C)Oc1ccc(Oc2ncc(Cl)cc2F)cc1`: the result was inactive.

`O=C(O)C1(C(=O)Nc2ccc(Cl)cc2Cl)CC1`: the half-maximal activity concentration (AC50) was 77.4 µM (active).

For `COc1c(Cl)ccc(Cl)c1C(=O)O`, the molecule was called inactive.

With `C#C[C@]1(O)CC[C@H]2[C@@H]3CCC4=CC(=O)CC[C@@H]4[C@H]3CC[C@@]21CC`, the call was inactive. Turning to `CCC(C)OC(=O)N1CCCCC1CCO` (stereo not given), the call was inactive.

As for `CCSC(=O)N(CC(C)C)CC(C)C`, the result was inactive. Same read-out and setting: next, `O=C(O)c1ccccc1`: “inactive”. Same read-out and setting: next, `CCOC(=O)C(C)Oc1ccc(Oc2nc3ccc(Cl)cc3o2)cc1` (stereo not given): “inactive”; `O=C(c1ccc(O)cc1O)c1ccc(O)cc1O`: “inactive”.

Take `CCCOC(=O)NCCCN(C)C`: the result was inactive. For `O=C(Nc1ccc([N+](=O)[O-])cc1Cl)c1cc(Cl)ccc1O`, the AC50 is 2.85 µM (active). As for `O=C(c1ccccc1)C1CCCCC1`, the molecule was called inactive. With `Oc1ccc(C(c2ccc(O)cc2)C(Cl)(Cl)Cl)cc1`, the AC50 is 88.8 µM (active). Regarding `CC(C)(c1ccc(O)cc1)c1ccc(O)cc1`, the molecule was called inactive. For the molecule `CCNc1nc(N)nc(Cl)n1`, the molecule was classed as inactive.

With `N[C@@H](Cc1cc(I)c(Oc2ccc(O)c(I)c2)c(I)c1)C(=O)O`, the AC50 is 7.94 µM (active). On the same count and under the same terms, with `Cc1nn(C)c(Oc2ccccc2)c1C=NOCc1ccc(C(=O)OC(C)(C)C)cc1` the figure was 2.16 µM (active).

As for `CCN(CC)C(=O)c1cccc(C)c1`, the molecule was called inactive. As to `CCCN(CCC)C(=O)SCC`, the molecule was classed as inactive. In the case of `CCCCOC(=O)C(C)Oc1ccc(Oc2ccc(C(F)(F)F)cn2)cc1` (stereo not given), the outcome was inactive. Still for that read-out and setting: with `CC1(C)C(C=C(Cl)Cl)C1C(=O)OCc1cccc(Oc2ccccc2)c1` (stereo not given) the entry was “inactive”. As for `CCOC(=O)NCCOc1ccc(Oc2ccccc2)cc1`, the AC50 was 89.3 µM (active).

In the case of `CCOC(=O)COc1cc(-n2ncc(C(F)(F)F)c(C)c2=O)c(F)cc1Cl`, the result was inactive. The same measure, in the same setting: with `CCCOC(=O)c1ccc(C(=O)OCCC)nc1` the entry was “inactive”; with `COC(=O)c1ccc(I)cc1S(=O)(=O)NC(=O)Nc1nc(C)nc(OC)n1`, “inactive”. Regarding `C=CCOC(Cn1ccnc1)c1ccc(Cl)cc1Cl` (stereo not given), the AC50 was 33.5 µM (active). As to `CCCCCCC(C)OC(=O)COc1nc(F)c(Cl)c(N)c1Cl` (stereo not given), the molecule was classed as inactive.

Take `COCCO`: the result was inactive. On the same count and under the same terms, with `CC(C)(C)[C@@H](O)[C@@H](Cc1ccc(Cl)cc1)n1cncn1` the entry was “inactive”; with `CCCCC(CC)COC(=O)c1ccccc1C(=O)O` (stereo not given), “inactive”.

For the molecule `CCN(Cc1c(F)cccc1Cl)c1c([N+](=O)[O-])cc(C(F)(F)F)cc1[N+](=O)[O-]`, the call was inactive.
